Hits are enriched below; roughly 6% of the tested compounds scored in any of these assays.
D1 PAM = potentiators of human D1 dopamine receptor | P21728 | HEK293 TREx D1 cells, calcium flux, dopamine EC20 potentiation | potentiation, % at 10 µM | 0.036% of 360,000 active | AID 504651; in the data active = potentiation above about 30%
Target sequence (P21728 whole entry, looked up): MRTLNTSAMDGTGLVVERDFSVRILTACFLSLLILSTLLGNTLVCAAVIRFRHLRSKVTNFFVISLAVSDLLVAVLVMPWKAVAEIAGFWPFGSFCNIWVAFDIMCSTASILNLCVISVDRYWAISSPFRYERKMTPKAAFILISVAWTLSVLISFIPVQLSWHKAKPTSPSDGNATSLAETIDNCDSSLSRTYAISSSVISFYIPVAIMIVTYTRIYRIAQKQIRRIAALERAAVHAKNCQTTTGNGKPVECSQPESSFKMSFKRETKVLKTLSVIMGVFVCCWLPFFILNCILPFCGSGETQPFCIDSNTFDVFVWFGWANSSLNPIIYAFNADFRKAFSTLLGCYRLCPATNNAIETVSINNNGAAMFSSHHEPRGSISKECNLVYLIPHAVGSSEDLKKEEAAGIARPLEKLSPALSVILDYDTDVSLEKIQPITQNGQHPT
D1 antag = human D1 dopamine receptor antagonism. 3.2% of 360,000 active. P21728. AID 504652. HEK293 TREx D1 cells, calcium flux, dopamine EC80; active compounds read low. activity change, negative = inhibition, % at 10 µM; in the data active = activity change below about -30%
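Inducible Hek293 Trex D1 cells (tetracycline, overnight, 30 C). Calcium dye 30–90 min RT. Antagonist mode: EC80 dopamine added after 180 s compound read.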
D1 ag = activates the human D1 dopamine receptor; HEK293 T-REx D1 cells, calcium flux, agonist mode; activation, % at 2 µM; 1% of 360,000 active; AID 504660; in the data active = activation above about 30%
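Agonism was scored from calcium flux recorded over 180 s (1 read/s) after pintool compound addition, following a 10-cycle baseline. Cells were inducible force-coupled HEK293 TREx D1, plated overnight at 30 C and loaded with no-wash calcium dye.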
DRD3 antagonist = blocks the human D3 dopamine receptor; P35462; D3R cells, DiscoveRx beta-arrestin luminescence, antagonist mode; active compounds read low; max response, negative = inhibition, %; 2.5% of 360,000 active; AID 652054; in the data active = max response below about -50%; inconclusive = no clear call, values can overlap the other calls
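Cells expressing the human receptor were seeded at 1500 cells/well, incubated overnight at 37 degrees C in 5% CO2, then exposed to library compounds with dopamine controls for 90 minutes at 37 degrees C before luminescent detection.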
DRD3 agonist = D3 dopamine receptor (human) agonism. P35462. D3R DiscoveRx beta-arrestin cells, luminescence, 90 min. max activation, %. 0.58% of 410,000 active. AID 652048; in the data active = max activation above about 30%
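Agonist-mode cell screen: cells plated at 1500/well and incubated overnight at 37 °C, then exposed to library compounds for 90 min at 37 °C. Detection reagent was added for 30–60 min at room temperature, and luminescence was read.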
Of the large screens only hits and unclear results are named; the others gave an inactive call; ! = not confirmed by another sample.

COc1ccc(-c2onc(C)c2C)cc1S(=O)(=O)NCC1CCN(Cc2cc(C)ccc2C)CC1	none (no result: DRD3 antagonist)
O=C(COc1ccccc1[N+](=O)[O-])N1CCN(S(=O)(=O)c2ccccc2)CC1	D1 antag -95.5
CCOC(=O)C(C)Sc1nnc2cc(C)c3ccccc3n12 (centres undefined)	none (no result: DRD3 antagonist)
COc1cccc(CNC(=O)c2ccc(NC(=O)N3CC(C)Sc4ccccc43)cc2)c1 (centres undefined)	none (no result: DRD3 antagonist)
O=C(O)CCCN1C(=O)C(=O)/C(=C(/O)c2ccc(Cl)cc2)C1c1ccccc1 (centres undefined)	none
Cc1ccc(-n2nc3c(N4CCC(C(=O)NCCc5ccccc5)CC4)nnc(C)c3c2C)cc1	D1 antag -72 (no result: DRD3 antagonist)
O=[N+]([O-])c1ccc(-c2cn3nc(-c4ccccc4)c(-c4ccccc4)nc3n2)cc1	none
Cc1ccc2c(CN3CCN(C(=O)c4ccc(F)cc4)CC3)cc(=O)oc2c1	none (no result: DRD3 antagonist)
Cc1cc(C)c2c(=O)[nH]c(SCc3ccc([N+](=O)[O-])cc3)nc2n1	DRD3 antagonist -69
COc1ccc(OC)c(NC(=O)COC(=O)c2ccc(S(=O)(=O)N3CCOCC3)cc2)c1	D1 antag -51, DRD3 antagonist inconclusive
COc1ccc(-c2cc(C(F)F)n3ncc(C(=O)Nc4cc(C)on4)c3n2)cc1	D1 antag -38
COc1cc(/C=N/NC(=O)c2cc(-c3cccc(Br)c3)nc3ccccc23)cc(OC)c1O	DRD3 agonist 32 (no result: D1 PAM, D1 antag, D1 ag)
CCC(C)NC(=O)Cn1ncc2c(C)n(Cc3ccc(F)cc3)c(C)c2c1=O (centres undefined)	none (no result: DRD3 antagonist)
O=C(NCc1ccco1)c1ccc2c(c1)N(Cc1c(F)cccc1Cl)C(=O)c1ccccc1S2	none (no result: DRD3 antagonist)
CCS(=O)(=O)c1oc(-c2ccc(F)cc2)nc1S(=O)(=O)c1ccc(Br)cc1	none (no result: DRD3 antagonist)
COc1ccc(-c2onc(C)c2C)cc1S(=O)(=O)N1c2ccccc2CC1C (centres undefined)	none (no result: DRD3 antagonist)
COc1ccc(S(=O)(=O)N2CCCCCC2)cc1NC(=O)CN(C)Cc1ccc2c(c1)OCO2	DRD3 antagonist -68
Cc1ccc(CNC(=O)C(=O)NCC(c2cccs2)S(=O)(=O)c2cccs2)cc1 (centres undefined)	none (no result: D1 antag, DRD3 antagonist)
CCOC(=O)CC(=O)CSc1nc2c(c(-c3cccs3)c1C#N)CCC2	none
O=C(NC1CCCC1)c1ccc(CS(=O)Cc2ccccc2Cl)o1 (centres undefined)	none
CCOC(=O)C1=C(C)NC(=O)CC1c1cc2c(cc1Br)OCO2 (centres undefined)	DRD3 antagonist -51
CN(C)S(=O)(=O)c1cc(NC(=O)CN2CCN(c3ccccc3)CC2)ccc1Cl	DRD3 agonist 64
Cc1ccc(S(=O)(=O)N2CCCC2)cc1C(=O)Nc1ccc(-n2cnnn2)cc1	D1 antag -31
Cc1ccc(CS(=O)(=O)c2ncc(Cl)c(C(=O)Nc3nc4ccc(C)cc4s3)n2)cc1	none (no result: DRD3 antagonist)
COc1ccc(CC(=O)Nc2ccc(NC(=O)c3ccccc3F)cc2)cc1	D1 ag 54
CCOC(=O)C1Nc2c(F)cc(C)cc2C2c3ccccc3CC12 (centres undefined)	DRD3 antagonist -54 (no result: D1 PAM, D1 antag, D1 ag)
CCOC(=O)NNc1ccc(N(CC)CC(C)O)nn1 (centres undefined)	none (no result: D1 PAM, D1 antag, D1 ag, DRD3 antagonist)
N#Cc1c([N+](=O)[O-])cc([N+](=O)[O-])cc1S(=O)(=O)Cc1ccccc1	D1 antag -35, DRD3 antagonist -102
O=C(c1ccco1)N1CCN(C(=O)c2cnn(-c3cccc(F)c3)c2C2CCNCC2)CC1	DRD3 agonist 84!
COc1ccc(C(=O)N[C@H](C(=O)NCc2ccc(C)cc2)C(C)C)cc1	none
CCCC(C(=O)NC1CCCC1)N(Cc1cccs1)C(=O)c1snc(C(N)=O)c1N (centres undefined)	D1 antag -36.1
COc1cc(O)c(C(CCN2CCCC(C)C2)c2ccc3c(c2)OCO3)c(OC)c1 (centres undefined)	DRD3 antagonist -68
CCN1CCN(c2csc3ccc(F)cc3c2=O)CC1	none (no result: DRD3 antagonist)
O=C(CCc1nc2cccnc2n1Cc1ccccc1)NCc1cccc(Cl)c1	none (no result: DRD3 antagonist)
COc1ccc(CNC(=O)CCc2c(C)nn(-c3ccc(N4CCCCC4)nn3)c2C)cc1	none (no result: DRD3 antagonist)
O=C(CCCc1ccccc1)N1CCN(C2CCCCC2)CC1	DRD3 antagonist -84
CC(=O)c1cccc(NC(=O)CN2CCN(Cc3ccccc3)CC2)c1	none
CCOC(=O)c1c(NC(=O)c2nc(S(C)(=O)=O)ncc2Cl)sc(C(C)=O)c1C	D1 antag -31 (no result: DRD3 antagonist)
OCCCNCc1ccc(N(c2ccccc2)c2ccccc2)cc1	DRD3 antagonist -66
CC(C)c1ccc2oc(-c3cccc(NC(=O)c4ccc5c(c4)OCCO5)c3)nc2c1	none (no result: DRD3 antagonist)
Clc1ccc2c(SCC3CO3)c3ccccc3nc2c1 (centres undefined)	DRD3 antagonist -91.0 (no result: D1 PAM, D1 antag, D1 ag)
CCOC(=O)C1CCCN(CCC(=O)Nc2cccc(C)c2)C1 (centres undefined)	D1 antag -38!
Cc1ccccc1OCCC(=O)OCC(=O)NC1CC1	none
O=C(Nc1cc(Cl)ccc1-n1cncn1)c1cncc(Br)c1	D1 antag -44.7
COc1ccc(C(CNC(=O)CNC(=O)c2ccccc2Cl)N2CCCC2)cc1 (centres undefined)	none
C[C@H](CO)N1C[C@H](C)[C@@H](CN(C)C(=O)Nc2ccc3c(c2)OCO3)Oc2c(NC(=O)Nc3ccc(C(F)(F)F)cc3)cccc2C1=O	DRD3 agonist 32.3 (no result: D1 PAM, D1 antag, D1 ag)
COC(=O)c1cn(Cc2ccc(C(F)(F)F)cc2)cc(F)c1=O	D1 antag -31
Cc1cc(C(=O)NCc2ccccc2Cl)c2c(C)nn(-c3cccc(F)c3)c2n1	none (no result: DRD3 antagonist)
COCCNC(=O)C1(C)CCCN(Cc2csc3ccccc23)C1 (centres undefined)	DRD3 antagonist inconclusive (no result: D1 PAM, D1 antag, D1 ag)
Cc1ccc(N2CCn3c2nc2c3c(=O)n(CCc3ccccc3)c(=O)n2C)cc1C	none (no result: DRD3 antagonist)
Fc1cccc(NC(=S)N2CCCC2)c1	none
O=C(c1ccccc1)c1ccc(O)cc1O	D1 ag 60.2
CCN(CC)CCNC(=O)c1ccc(-c2nc(CS(=O)(=O)c3ccc(C)cc3)c(C)o2)cc1	none (no result: DRD3 antagonist)
COc1cc(/C=N/NC(=O)c2cnn3c(C)cc(-c4ccccc4)nc23)ccc1O	DRD3 agonist 47
CCN(C(=O)Cn1c(=O)n(CCCS(=O)(=O)C2CCCCC2)c(=O)c2ccccc21)c1cccc(C)c1	none (no result: DRD3 antagonist)
COc1ccc(CCNC(=O)c2c(C)oc3nc(C)nc(N4CCOCC4)c23)cc1OC	none (no result: DRD3 antagonist)
CCOc1ccc(N(CC(=O)Nc2cccc(F)c2)S(=O)(=O)c2c(C)noc2C)cc1	D1 antag -34
COCc1cc(C)nc(SCC[N+](C)(C)CC(=O)c2ccccc2)c1C#N	DRD3 antagonist -54.6
O=[N+]([O-])c1ccc(Nc2ccccc2)c2nonc12	none
Cc1nc(-c2nc(-c3c(C(=O)NN)noc3C)cs2)cs1	none
Cc1cc(C(=O)Nc2ccccc2Cl)c2ccccc2n1	none
Nc1ccc2c(c1)Cc1cc([N+](=O)[O-])ccc1-2	D1 antag -36, D1 ag 122
O=C(O)CCCCCCNS(=O)(=O)c1ccccc1	none

High-throughput results (PubChem BioAssay)
